# Experimental data from PubChem BioAssay (Tox21).
# A number with no mark means an inactive call. Records with an inconclusive call do not appear. Entries that show only a call come without a potency. The source made the active and inactive calls. Unless noted, the call rests on the fitted dose curve.
# Assays:
# [1] = Nuclear factor erythroid 2-related factor 2/antioxidant responsive element (Nrf2/ARE) small molecule agonists: qHTS cell viability counter screen in human keratinocytes (AID 1919968; active means well fitted curve in the direction sought with a large enough effect in the repeat runs; an effect the other way counts as inactive or inconclusive; further: nearly all actives have a fitted effect of over 55% in size)
# Outline: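 KeratinoSens cells (HaCaT keratinocytes stably carrying an ARE-luciferase reporter) were seeded at 1,500 cells/well and rested 5 h at 37 C/5% CO2. They were then exposed to compounds in DMSO for 23 h. Viability was read by CellTiter-Fluor fluorescence after 1 h.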
# [2] = Nuclear factor erythroid 2-related factor 2/antioxidant responsive element (Nrf2/ARE) small molecule agonists: luciferase reporter gene qHTS assay in human keratinocytes (AID 1919969); further: nearly all actives have a fitted effect of over 35% in size; further: potency means the concentration at half of the fitted maximal effect
# [3] = G protein-coupled receptor (GPCR) small molecule agonists, calcium flux assay: HEK293 wild type cell line counter screen (AID 1920065)
# Outline: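 Cells were plated and cultured 18 h at 37 C/5% CO2, then loaded with calcium dye for 1 h at 37 C. Compounds in DMSO were pin-transferred in agonist mode, and fluorescence (Ex/Em 480/540) was read kinetically for 3 min at 1 s intervals.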
# [4] = p53 small molecule agonists, cell-based qHTS assay with human liver microsomes: qHTS cell viability counter screen (AID 1963579); further: nearly all actives have a fitted effect of over 45% in size
# Outline: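 HLM-supplemented (0.5 mg/mL final) and NADPH-supplemented (0.5 mg/mL final) p53RE-bla cultures, 4,000 cells per well, were dosed with compounds in DMSO for 16 h at 37 C; luminescent ATP detection (CellTiter-Glo, 30 min, room temperature) quantified surviving cells.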
# [5] = p53 small molecule agonists, cell-based qHTS assay with rat liver microsomes: qHTS cell viability counter screen (AID 1963580); further: nearly all actives have a fitted effect of over 45% in size
# Outline: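 Viability is assessed in parallel with the p53 reporter read: HCT-116 p53RE-bla cells receive compounds plus rat microsomes and NADPH (0.5 mg/mL final apiece), incubate 16 h at 37 C, and then CellTiter-Glo luminescence is recorded.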
# [6] = p53 small molecule agonists, cell-based qHTS assay: qHTS cell viability counter screen (AID 1963581); further: nearly all actives have a fitted effect of over 45% in size
# Outline: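 p53RE-bla HCT-116 cells were exposed to compounds for 16 h at 37 C; after the beta-lactamase FRET read in the same wells, CellTiter-Glo was added and luminescence (intracellular ATP) read after 30 min at room temperature.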
# [7] = biological target: Muscarinic acetylcholine receptor M1 (Homo sapiens) (UniProt P11229); assay: Cholinergic receptor muscarinic 1 (CHRM1) small molecule antagonists, cell-based qHTS assay (AID 1963588); further: nearly all actives have a fitted effect of over 40% in size
# Outline: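 CHRM1-CHO calcium-flux assay, antagonist mode. Cells were seeded 18 h, dye-loaded 1 h at 37 C and given compound for 5 min at RT, then acetylcholine was added at 50nM. FDSS fluorescence was read 3 min; 15 concentrations, three runs.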
# [8] = biological target: Muscarinic acetylcholine receptor M1 (Homo sapiens) (UniProt P11229); assay: Cholinergic receptor muscarinic 1 (CHRM1) small molecule agonists, cell-based qHTS assay (AID 1963589); further: nearly all actives have a fitted effect of over 35% in size
# Outline: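 CHO cells stably expressing human CHRM1, seeded 18 h at 37 C/5% CO2, dye-loaded 1 h at 37 C, then given compound in agonist mode; intracellular calcium fluorescence read kinetically at 1 s intervals. Fifteen concentrations, three independent runs.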
# [9] = cAMP Responsive Elements (CRE) small molecule agonists, cell-based qHTS assay (AID 1963590)
# Outline: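 CRE-bla HEK 293T cells in DMEM with 10% dialyzed FBS, NEAA, pyruvate and 25 mM HEPES were plated 18 h at 37 C/5% CO2, then exposed to compounds in DMSO for 3 h before LiveBLAzer B/G FRET substrate addition.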
# [10] = biological target: Beta-2 adrenergic receptor (Homo sapiens) (UniProt P07550); assay: Adrenergic beta2 receptor (ADRB2) small molecule antagonists, cell-based qHTS assay (AID 1963592); further: series mostly up to about 92 µM; nearly all actives have a fitted effect of over 50% in size
# Outline: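 Cells (CHO, stable ADRB2 overexpression) incubated 18-20hr at 37C; compounds added from DMSO; agonist mix (1nM isoproterenol, 100uM IBMX, 25uM Ro-20-1724) added; 0.5hr RT; d2-cAMP and anti-cAMP-cryptate added; 1hr RT; 665/615 nm read.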
# [11] = biological target: Beta-2 adrenergic receptor (Homo sapiens) (UniProt P07550); assay: Adrenergic beta2 receptor (ADRB2) small molecule agonists, cell-based qHTS assay (AID 1963593);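 further: CHO cells stably overexpressing human ADRB2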
# Outline: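 CHO cells stably over-expressing ADRB2 were plated overnight at 37C, then dosed with compounds plus a stimulation mix containing 100uM IBMX and 25uM Ro-20-1724 for 0.5hr at room temperature. cAMP was measured by HTRF competition, 1hr.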
# [12] = biological target: D(2) dopamine receptor (Homo sapiens) (UniProt P14416); assay: Dopamine D2 receptor (DRD2) small molecule agonists, cell-based qHTS assay (AID 1963594); further: nearly all actives have a fitted effect of over 35% in size
# Outline: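 HEK293 cells stably expressing human DRD2, pre-treated with PDE inhibitor Ro20-1724 (0.1 mM final) and compound 10 min at room temperature, then stimulated with NKH477 (200nM […]) for 30 min. cAMP read by HTRF (665/620 nm).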
# [13] = biological target: KiSS-1 receptor (Homo sapiens) (UniProt Q969F8); assay: Human kisspeptin (KISS1R) small molecule agonists, calcium flux assay in KISS1R-HEK293 cells (AID 1920064; active means well fitted curve in the direction sought with a large enough effect in the repeat runs; an effect the other way counts as inactive or inconclusive)
# Outline: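 HEK293 cells stably expressing human KISS1R were plated 18 h at 37 °C, loaded with calcium dye for 1 h at 37 °C, then given compound by pin tool. Fluorescence (Ex/Em 480/540) was read kinetically for 3 min.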
# [14] = p53 small molecule agonists, cell-based qHTS assay with human liver microsomes (AID 1963577);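 further: p53 response element beta-lactamase reporter cells with liver microsomes plus NADPH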
# Outline: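 Reporter activation was measured by LiveBLAzer fluorescence intensity in p53RE-bla cells, which had been exposed to compounds for 16 h at 37 C alongside 0.5 mg/mL human liver microsomes and 0.5 mg/mL NADPH (final concentrations).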
# [15] = p53 small molecule agonists, cell-based qHTS assay with rat liver microsomes (AID 1963578)
# Outline: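 Compound in DMSO added to p53RE-bla cells 5 h post-plating; rat microsomes/NADPH 0.5 mg/mL final; 16 h, 37 C; LiveBLAzer 2 h RT.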
# [16] = p53 small molecule agonists, cell-based qHTS assay (AID 1963582; active means well fitted activation curve with a large enough effect in the signal ratio in the repeat runs, not every such curve was filed as active; the % refers to the signal ratio)
# Outline: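 p53RE-bla beta-lactamase reporter cells rested 5 h at 37 C/5% CO2, then received compounds in DMSO by pin transfer and were incubated 16 h at 37 C. LiveBLAzer B/G FRET substrate was loaded for 2 h at room temperature before fluorescence reading.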
# [17] = biological target: 5-hydroxytryptamine receptor 2A (Homo sapiens) (UniProt P28223); assay: 5-hydroxytryptamine receptor 2A (HTR2A) small molecule antagonists, cell-based qHTS assay (AID 1963586); further: nearly all actives have a fitted effect of over 45% in size
# Outline: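 Antagonist-mode intracellular calcium assay: DOI (4 nM) added after 5 min compound pre-incubation at room temperature to dye-loaded HTR2A-CHO cells. Fluorescence followed for 3 min, sampled every second.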
# [18] = biological target: 5-hydroxytryptamine receptor 2A (Homo sapiens) (UniProt P28223); assay: 5-hydroxytryptamine receptor 2A (HTR2A) small molecule agonists, cell-based qHTS assay (AID 1963587); further: nearly all actives have a fitted effect of over 30% in size
# Outline: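 CHO cells stably expressing human HTR2A, plated 18 h, loaded with calcium dye 1 h at 37 C. Agonist mode: compounds added and intracellular calcium fluorescence recorded kinetically for 2 min at 1 sec intervals.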
# [19] = cAMP Responsive Elements (CRE) small molecule antagonists, cell-based qHTS assay (AID 1963591; active means well fitted inhibition curve with a large enough effect in the signal ratio in the repeat runs, not every such curve was filed as active; the % refers to the signal ratio)
# Outline: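 CRE-bla HEK293T cells were plated 18 h at 37 °C/5% CO2, pinned with compound in DMSO, then stimulated with NKH477 at 0.25 uM final for 3 h. LiveBLAzer B/G FRET substrate was added and plates incubated 2 h at room temperature.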
# [20] = biological target: D(2) dopamine receptor (Homo sapiens) (UniProt P14416); assay: Dopamine D2 receptor (DRD2) small molecule antagonists, cell-based qHTS assay (AID 1963595; active means well fitted inhibition curve with a large enough effect in the signal ratio in the repeat runs, with a control signal flat; the % refers to the signal ratio)
# Outline: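 HTRF cAMP read-out at 665 and 620 nm emission (340 nm excitation). Antagonist mode: compounds were tested against 12 nM quinpirole in DRD2-HEK293 cells, with 200 nM NKH477 raising cAMP and 0.1 mM Ro20-1724 blocking its breakdown.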
# Chain of Beta-2 adrenergic receptor (Homo sapiens) (P07550 whole entry, looked up): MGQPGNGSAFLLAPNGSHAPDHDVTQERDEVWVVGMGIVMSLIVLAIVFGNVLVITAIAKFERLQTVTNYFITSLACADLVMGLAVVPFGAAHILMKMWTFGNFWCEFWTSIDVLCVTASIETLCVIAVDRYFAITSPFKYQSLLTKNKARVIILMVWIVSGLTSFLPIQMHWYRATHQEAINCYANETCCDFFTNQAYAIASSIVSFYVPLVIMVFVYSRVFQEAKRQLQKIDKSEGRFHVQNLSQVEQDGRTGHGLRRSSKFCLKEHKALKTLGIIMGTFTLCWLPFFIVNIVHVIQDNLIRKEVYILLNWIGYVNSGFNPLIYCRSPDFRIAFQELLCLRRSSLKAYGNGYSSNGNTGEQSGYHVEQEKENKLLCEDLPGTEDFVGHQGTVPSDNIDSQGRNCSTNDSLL
# Chain of KiSS-1 receptor (Homo sapiens) (Q969F8 whole entry, looked up): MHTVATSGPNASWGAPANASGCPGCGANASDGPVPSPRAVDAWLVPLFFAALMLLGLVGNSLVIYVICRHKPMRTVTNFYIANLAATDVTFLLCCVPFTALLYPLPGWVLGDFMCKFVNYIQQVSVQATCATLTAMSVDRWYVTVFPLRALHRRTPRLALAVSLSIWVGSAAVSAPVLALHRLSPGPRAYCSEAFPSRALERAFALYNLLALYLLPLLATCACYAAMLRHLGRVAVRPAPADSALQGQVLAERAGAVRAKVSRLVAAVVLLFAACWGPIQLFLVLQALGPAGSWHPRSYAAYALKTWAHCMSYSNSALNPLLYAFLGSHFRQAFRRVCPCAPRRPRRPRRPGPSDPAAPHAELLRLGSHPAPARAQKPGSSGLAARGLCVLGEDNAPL
# Chain of D(2) dopamine receptor (Homo sapiens) (P14416 whole entry, looked up): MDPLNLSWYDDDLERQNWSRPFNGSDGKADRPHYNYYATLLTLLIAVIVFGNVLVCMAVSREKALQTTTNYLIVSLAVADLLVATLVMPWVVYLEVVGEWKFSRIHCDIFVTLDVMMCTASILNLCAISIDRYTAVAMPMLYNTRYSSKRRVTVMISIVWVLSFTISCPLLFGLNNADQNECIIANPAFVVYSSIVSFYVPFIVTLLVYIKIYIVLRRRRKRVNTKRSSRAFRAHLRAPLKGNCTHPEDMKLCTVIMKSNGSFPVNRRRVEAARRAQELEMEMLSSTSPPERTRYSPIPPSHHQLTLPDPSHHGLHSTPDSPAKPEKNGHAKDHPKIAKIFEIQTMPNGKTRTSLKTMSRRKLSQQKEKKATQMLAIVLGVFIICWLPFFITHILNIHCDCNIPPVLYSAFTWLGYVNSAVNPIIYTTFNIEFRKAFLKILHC
# Chain of Muscarinic acetylcholine receptor M1 (Homo sapiens) (P11229 whole entry, looked up): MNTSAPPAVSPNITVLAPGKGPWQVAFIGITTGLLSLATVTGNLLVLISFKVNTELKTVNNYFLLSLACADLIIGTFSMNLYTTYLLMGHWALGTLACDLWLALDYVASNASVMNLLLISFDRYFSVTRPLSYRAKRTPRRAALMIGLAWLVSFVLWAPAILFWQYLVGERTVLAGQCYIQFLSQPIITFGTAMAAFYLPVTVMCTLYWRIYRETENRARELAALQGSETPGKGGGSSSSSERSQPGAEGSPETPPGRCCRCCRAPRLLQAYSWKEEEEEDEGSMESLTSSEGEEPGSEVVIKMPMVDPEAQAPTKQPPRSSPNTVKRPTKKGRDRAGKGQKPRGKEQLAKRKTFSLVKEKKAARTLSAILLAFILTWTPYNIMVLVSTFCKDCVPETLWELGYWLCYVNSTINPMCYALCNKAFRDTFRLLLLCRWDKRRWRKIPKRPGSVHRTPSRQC
# Chain of 5-hydroxytryptamine receptor 2A (Homo sapiens) (P28223 whole entry, looked up): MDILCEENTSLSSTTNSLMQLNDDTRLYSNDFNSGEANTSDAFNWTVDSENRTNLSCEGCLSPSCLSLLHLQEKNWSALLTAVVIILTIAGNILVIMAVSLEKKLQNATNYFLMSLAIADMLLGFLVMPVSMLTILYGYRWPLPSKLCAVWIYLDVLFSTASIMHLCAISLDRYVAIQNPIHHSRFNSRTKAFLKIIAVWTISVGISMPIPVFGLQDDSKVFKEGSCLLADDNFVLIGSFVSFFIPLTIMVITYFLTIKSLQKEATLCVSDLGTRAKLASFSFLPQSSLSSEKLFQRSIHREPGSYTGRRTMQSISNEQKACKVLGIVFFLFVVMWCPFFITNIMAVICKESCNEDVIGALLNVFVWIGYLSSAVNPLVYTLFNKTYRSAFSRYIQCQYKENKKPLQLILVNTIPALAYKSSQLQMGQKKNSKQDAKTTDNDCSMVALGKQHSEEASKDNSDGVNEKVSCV
Compound,Potency [1],Potency [2],outcome [3],Potency [4],Potency [5],Potency [6],Potency [7],Potency [8],Potency [9],Potency [10],Potency [11],Potency [12],outcome [13],Potency [14],Potency [15],Potency [16],Potency [17],Potency [18],Potency [19],Potency [20]
CCCCCCCCCCCC[N+](C)(C)CC(=O)[O-],inactive,inactive,inactive,inactive,inactive,inactive,inactive,inactive,inactive,inactive,inactive,inactive,–,–,–,–,–,–,–,–
CC(C)CCOC(=O)CC(C)C,inactive,inactive,inactive,inactive,inactive,inactive,–,inactive,inactive,inactive,inactive,inactive,inactive,inactive,inactive,inactive,inactive,inactive,inactive,inactive
CCCCCN(CCCOC)C(=O)C(CCC(=O)O)NC(=O)c1ccc(Cl)c(Cl)c1 (configuration not stated),inactive,inactive,–,inactive,inactive,inactive,inactive,–,–,inactive,–,inactive,–,inactive,inactive,inactive,inactive,inactive,–,inactive
COC(=O)c1c(C)cc(O)c(C)c1O,inactive,inactive,inactive,inactive,inactive,inactive,inactive,inactive,inactive,–,inactive,inactive,inactive,inactive,inactive,inactive,inactive,inactive,inactive,inactive
NC(=O)C(=O)N/N=C/c1ccc([N+](=O)[O-])o1,inactive,29.8 µM (active),inactive,inactive,inactive,–,inactive,inactive,inactive,inactive,inactive,–,–,–,inactive,inactive,inactive,inactive,inactive,inactive
O=C(c1ccccc1)c1cccc(O)c1,inactive,inactive,inactive,inactive,inactive,inactive,inactive,inactive,inactive,inactive,–,inactive,inactive,inactive,inactive,inactive,inactive,inactive,–,inactive
CC1OCCC1=O (configuration not stated),inactive,inactive,inactive,inactive,inactive,inactive,inactive,inactive,inactive,inactive,–,inactive,inactive,inactive,inactive,inactive,inactive,inactive,inactive,inactive
